# Screening results deposited in PubChem BioAssay by several laboratories.
# Candida biofilm = clotrimazole potentiators killing Candida biofilms, primary screen, with clotrimazole, Alamar Blue | C. albicans biofilm + clotrimazole | AID 834, 2007 | hit rate 0.14% among 85,000 | inhibition, % at 6 µM;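 active means inhibition above 20%; inactive means inhibition below 20%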;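 further: preformed 24 hr biofilms exposed to compound for 48 hr; 0% = biofilm without compound and 100% = blank killed by clotrimazole plus chlorhexidine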
# ERa SRC1 inh = ERα–SRC-1 coactivator interaction inhibitors, primary screen, biochemical, TR-FRET, ERα LBD, estradiol-bound; Estrogen receptor (Homo sapiens), P03372; TR-FRET ER-alpha LBD / SRC-1 peptide; inhibition, % at 25.6 µM; hit rate 1.7% among 86,000; in the data active means inhibition above about 50%;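 further: 0% = receptor plus peptide control and 100% = peptide only without receptor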
# Target sequence (P03372 whole entry, looked up, the tested form may be a part): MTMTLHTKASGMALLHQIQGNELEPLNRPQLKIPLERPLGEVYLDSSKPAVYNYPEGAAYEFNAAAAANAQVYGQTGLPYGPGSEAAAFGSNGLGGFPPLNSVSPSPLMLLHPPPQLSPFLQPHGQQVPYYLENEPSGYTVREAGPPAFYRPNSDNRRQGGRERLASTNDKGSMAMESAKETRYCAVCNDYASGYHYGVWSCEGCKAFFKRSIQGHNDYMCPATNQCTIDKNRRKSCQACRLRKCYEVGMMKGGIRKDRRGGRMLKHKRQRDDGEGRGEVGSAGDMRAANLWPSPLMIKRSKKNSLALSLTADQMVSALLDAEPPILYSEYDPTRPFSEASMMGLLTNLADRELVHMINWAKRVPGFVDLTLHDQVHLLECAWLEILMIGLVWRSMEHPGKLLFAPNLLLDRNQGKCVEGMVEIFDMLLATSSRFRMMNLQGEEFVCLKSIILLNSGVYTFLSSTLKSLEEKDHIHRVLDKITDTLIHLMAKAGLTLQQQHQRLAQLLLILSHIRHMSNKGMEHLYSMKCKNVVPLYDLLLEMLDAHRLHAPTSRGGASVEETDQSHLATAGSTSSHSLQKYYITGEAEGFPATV
# ERa coact pot = enhancers of ERα–SRC-1 coactivator binding, primary screen, biochemical, TR-FRET, ERα LBD, low estradiol. TR-FRET ERalpha-LBD/SRC-Cy5 coactivator binding, 2 h; 100 = basal binding, no effect. coactivator binding (% of control), % at 25.6 µM. hit rate 1.3% among 86,000; in the data active means activity above about 200%;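 further: binding measured in presence of low estradiol as agonist stimulus; 0% = peptide alone without receptor and 100% = receptor with peptide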
# MT1-MMP txn act = MT1-MMP promoter reporter activation – cell-based, luciferase luminescence, primary screen; HT1080 MT1-MMP promoter luciferase reporter, overnight; hits give high values; activation factor at 10 µM; hit rate 0.16% among 86,000;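 active means activation factor of at least 2 for MT1-MMP transcription at 10 µM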
# EphB4 antag = EphB4-ephrin-B2 interaction antagonists, primary screen, biochemical, TNYL-RAW peptide probe, fluorescence polarization. Ephrin type-B receptor 4 (Homo sapiens), P54760. EphB4 LBD / TNYL-RAW-Alexa532 peptide. inhibition, % at 7 µM. hit rate 0.15% among 97,000;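 active means inhibition above the screen-wide mean inhibition plus 3 SD, cut at about 15% in these data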;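 further: 0% = DMSO wells and 100% = excess unlabeled TNYL-RAW peptide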
# ERb SRC1 inh = inhibitors of ERβ-SRC1 coactivator interaction, primary screen, biochemical, TR-FRET, ERβ LBD, SRC-1 peptide. Estrogen receptor beta (Homo sapiens), Q92731. TR-FRET ER-beta LBD / SRC1-Cy5 peptide binding; receptor agonist-loaded with 1 µM estradiol. inhibition, % at 25.6 µM. hit rate 1.3% among 86,000;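 active means compounds whose percent inhibition of the receptor-coactivator binding signal exceeds about 50% in the single-dose screen, limit read from the data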;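 further: 0% = receptor plus peptide wells without compound and 100% = peptide-only wells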
# An asterisk follows results filed as active; · = no result shown; [ ] = dose if it differs, or a comment. This is a sample that favours compounds with a hit; in the whole collection about 3.2% have one here.
SMILES,Candida biofilm,ERa SRC1 inh,ERa coact pot,MT1-MMP txn act,EphB4 antag,ERb SRC1 inh
COc1cccc(Oc2cnc(N)nc2-c2ccc(OC)cc2O)c1,4.9,-7.0,91.7,0.7,6.7,-3.6
COc1ccc(-c2n[nH]c(C(F)(F)F)c2-c2cc3ccccc3o2)c(O)c1,6.3,1.2,239.2*,1,2.4,6.2
Cc1oc(-c2ccccc2)nc1C(=O)Nc1nccs1,0.7,52.3*[fluorescence artefact?],90.5,1.6,-1.5,37.0
COc1ccc2cc3cc(C(=O)NCCc4ccc(OC)c(OC)c4)oc3nc2c1,10.0,20.9,98.4,1.2,2.3,-0.3
O=C(COC(=O)C(O)c1ccccc1)c1ccc2c(c1)OCCO2 (stereo not drawn),4.7,-17.7,421.0*,1.4,-2.2,4.0
Cc1nc2c(c(=O)n1CCC1=CCCCC1)c1nc3ccccc3nc1n2/N=C/c1ccco1,5.1,79.5*[fluorescence artefact?],105.1,1.3,-4.1,55.5*
Cc1cc(C)n(CCc2nc3c4ccccc4nc(SCc4ccc(C#N)cc4)n3n2)n1,3.8,58.7*[fluorescence artefact?],95.5,1.1,·,32.8
N#Cc1ncc(C(F)(F)F)cc1Sc1ccc(N)cc1,-4.0,-3.2,94.9,1.1,16.1*,3.5
COc1cc2c(cc1OC)-c1cc(NCc3ccccn3)nc(=O)n1CC2,5.2,-10.1,513.1*[fluorescence artefact?],1.1,-13.4,48.0
CCCc1cc2c(n1CCc1ccc(Cl)cc1)C(C)C1CN(C(=O)c3ccccc3)C(C)(C(=O)OC)C21 (stereo not drawn),·,·,·,1,·,·
CCc1nnc(NC(=O)C2Cc3ccccc3CN2S(=O)(=O)c2ccc(C)cc2)s1 (stereo not drawn),1.0,1.2,89.4,1.7,7.0,6.8
CCOC(=O)Cc1csc(SCC(=O)Nc2sc3c(c2C(N)=O)CCC3)n1,9.0,91.8*[fluorescence artefact?],61.4,1,·,81.9*[fluorescence artefact?]
COc1ccc(Nc2nc(N3CCCC3)c3ccccc3n2)cc1,5.9,68.5*[fluorescence artefact?],34.1,0.8,·,5.8
Cn1c(SCC(=O)Nc2nccs2)nnc1-c1ccc(S(=O)(=O)N2CCCC2)cc1,7.1,11.1,41.5,1.2,5.0,5.4
CSc1nc(-c2ccccc2)nc2[nH]ccc(=O)c12,5.2,51.6*[fluorescence artefact?],317.0*,0.9,3.8,24.9
CCOC(=O)C1=C(c2ccccc2)N2CCN=C2S1,2.3,-10.2,424.2*[fluorescence artefact?],1.1,-3.1,-9.8
Cc1ccc2cc3cc(C(=O)NCc4ccc5c(c4)OCO5)oc3nc2c1,9.2,51.2*[fluorescence artefact?],125.0,0.9,-9.7,34.6
COc1ccc(CN2C(=O)c3cccnc3C2Nc2cc(Cl)ccc2OC)cc1 (stereo not drawn),0.4,-36.7,357.0*[fluorescence artefact?],1.1,·,-9.2
CCN(CC)C1=CC(=O)OC12CCCCC2,-0.3,-37.0,72.5,1.1,-13.2,61.5*
COc1cc2nc(NC(=O)c3ccccc3)[nH]c(=O)c2cc1OC,1.7,0.2,124.2,1,2.7,-1.5
Cc1cc2c(C)c(C)c(=O)[nH]c2cc1N,10.8,68.7*[fluorescence artefact?],16.1,·,2.9,44.1
COC(=O)c1ccc(C(NC(=O)OCc2ccccc2)/C(C)=C/[C@@H](C)C(=O)N2CCN(C)CC2)cc1 (stereo partly drawn),·,·,·,1.1,·,·
O=C(c1cccnc1)N1CCN(C(=O)c2cccs2)CC1,5.5,-4.4,107.2,1,2.4,-2.6
COc1ccc(-c2nc3cc(NC(=O)c4ccc5c(c4)OCO5)ccc3o2)cc1,-3.4,39.8,412.2*[fluorescence artefact?],1.2,-7.6,43.5
COc1ccccc1CN1CCN(C(CC(C)C)c2nnnn2Cc2cccs2)CC1 (stereo not drawn),·,·,·,1.1,·,·
SMILES,Candida biofilm,ERa SRC1 inh,ERa coact pot,MT1-MMP txn act,EphB4 antag,ERb SRC1 inh
Cc1cc(C(=O)CN2C(=O)NC(c3ccccc3)(c3ccccc3)C2=O)c(C)n1Cc1ccccc1,5.4,-7.6,188.7,1.1,19.8*,2.1
Oc1ccc(N=Cc2ccc(-c3cccs3)s2)cc1,5.3,33.4,33.6,1,-11.5,62.5*[fluorescence artefact?]
CC(C)Oc1ccc(-c2cc(=O)[nH]c(=O)[nH]2)cc1,·,·,·,·,-0.8,·
Cc1cc(N(C)C)c(C#N)c(NCc2ccccc2)n1,4.6,-0.6,101.5,1.1,6.3,-4.2
O=C(NC(CO)c1ccccc1)c1ccco1 (stereo not drawn),1.8,5.3,124.0,1.1,-9.2,1.2
N#Cc1ccc(-c2cccnc2)nc1SCC(=O)Nc1sc2c(c1C#N)CCC2,6.4,84.6*,52.6,1.1,·,65.6*
Cc1ccc(CCNC(=O)c2coc3nc4ccccc4nc23)cc1,5.8,-23.9,290.0*[fluorescence artefact?],1.2,-2.9,-5.5
O=C(CSc1nc2c(c(=O)n1-c1ccc(Cl)cc1)SCC2)Nc1nccs1,5.2,28.1,142.2,1.2,·,5.7
CCN(c1ccccc1)S(=O)(=O)c1cc(C(=O)O)ccc1C,6.6,75.7*,12.1,1,-3.7,73.8*
CCOc1ccc(C(C)(C)C)cc1S(=O)(=O)N1CC(C)OC(C)C1 (stereo not drawn),6.4,0.4,99.6,1,2.3,-0.4
Cc1cccc(-n2c(SCc3cc(=O)n4c(C)cccc4n3)nc3[nH]ncc3c2=O)c1,-3.0,-5.9,82.1,1.1,3.4,53.1*
O=C(CN1CCN(Cc2ccccc2)CC1)N1CCCc2c1c(=O)oc1ccc(O)cc21,-2.5,15.8,82.1,1,0.0,-10.2
COC(=O)[C@@]1(Cc2ccccc2)[C@H]2c3cc(C(=O)N(C)C)n(Cc4ccccc4)c3C[C@H]2CN1C(=O)c1ccccc1,·,·,·,1.2,·,·
COc1ccc(CC(=O)Nc2ccc(-c3noc(-c4ccc(Cl)cc4)n3)cc2)cc1,-4.9,66.3*,128.2,1.1,1.6,40.3
Cc1ccc2cc(C#N)c(N3CCCN(S(=O)(=O)c4ccccc4)CC3)nc2c1C,2.7,39.0,362.6*[fluorescence artefact?],1.1,0.6,54.7*[fluorescence artefact?]
CCN(CC(=O)Nc1ccc([N+](=O)[O-])cc1OC)c1ccccc1,·,·,·,·,1.8,·
COc1cc(CN(C)Cc2ccccc2)cc(OC)c1O,·,·,·,·,3.0,·
CC1CCN(C(=O)COC(=O)[C@H](C)NS(=O)(=O)/C=C/c2ccccc2)CC1,1.6,1.1,103.3,1.2,-0.2,-2.0
CC(C)=CCC(C)(C)C1OCCN1C(=O)Nc1ccccc1 (stereo not drawn),5.9,-3.9,104.5,1,-0.9,1.2
COc1ccc(-c2ccc(C#N)c(SCC(=O)Nc3sc4c(c3C#N)CCC4)n2)cc1,6.8,0.7,159.3,1.1,-8.9,8.4
Cc1ccc(S(=O)(=O)N2CCCC2C(=O)OCc2ccco2)cc1 (stereo not drawn),3.2,33.4,137.7,1.1,3.6,20.6
CCC1(CC)NC(=O)N(CC(=O)Nc2sc3c(c2C(N)=O)CCC3)C1=O,6.7,84.3*,28.1,1,-2.5,73.7*[fluorescence artefact?]
O=C(NC1CC1)c1cccc(Nc2ccc(-c3ccc4c(c3)OCCO4)nn2)c1,1.8,5.2,92.5,1.1,0.8,-2.9
COc1c(F)c(F)c(C(=O)Nc2ccc3oc(-c4ccncc4)nc3c2)c(F)c1F,-2.2,23.7,140.0,0.9,3.1,18.8
